Calls of active or inactive are those of the source.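 How the source made its calls: active means IC50 at or below 10 µM; inconclusive means IC50 above 10 µM but below 20 µM; inactive means IC50 of 20 µM or more.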
target: Neuropeptide S receptor (Homo sapiens) (UniProt Q6W5P4); assay: Robust Characterization of cAMP Signal Transduction for Antagonists of the Neuropeptide S Receptor: SAR; conditions: CHO-NPSR cells, NPS-stimulated cAMP, TR-FRET
Source text: Neuropeptide S receptor (NPSR), previously known as GPR154, is a recently de-orphanized G protein coupled receptor. Its endogenous ligand is the 20 amino acids peptide Neuropeptide S (NPS). […] NPS and its receptor are found in various tissues. Specifically they are highly expressed in brain areas that have been implicated in modulation of arousal, stress and anxiety. Central administration of NPS in mice produces an unusual profile of activity by inducing wakefulness and arousal, while at the same time suppressing anxiety. Therefore, NPSR may represent a novel drug target for the treatment of sleep and anxiety disorders. To identify NPSR antagonists, we developed a cell-based cAMP assay. NPS can stimulate the production of cAMP in Chinese hamster ovary cells stably expressing NPS receptor. This change in intracellular cAMP level can be detected by a homogeneous LANCE cAMP assay based on the TR-FRET (time resolved fluorescence resonance energy transfer) between a europium-labeled cAMP tracer complex and a cAMP-specific antibody labeled with Alexa Fluor 647. The europium-labeled cAMP tracer complex is formed by the tight interaction between Biotin-cAMP (b-cAMP) and streptavidin labeled with Europium-W8044 chelate (Eu-SA). Light pulse at 320 nm excites the europium of the cAMP tracer and the energy emitted is transferred to the Alexa molecule bound to the cAMP antibody, generating a TR-FRET signal at 665 nm. Residual energy from the europium will produce a light at 620 nm. The native unlabeled cAMP from cell lysates competes with the europium-cAMP tracer for antibody binding and reversely reduces the emission signal of Alexa by interrupting FRET between the two labeled molecules. Both emission signals from the FRET donor (620 nm) and the acceptor (665 nm) can be detected by a plate reader in the TRF mode. Expression of result in fluorescence ratio (665 nm/620 nm) helps to normalize differences due to cell density and reagent dispensing. This assay was successfully optimized to a 1536-well plate format. Select compounds from the primary screen (AID 1461) were chosen for confirmation based on potency, efficacy, SAR, and activity across other assays in PubChem and at NCGC. Other compounds are analogs of active compounds from the primary screen. […]
A Chinese hamster ovary (CHO) cell line stably expressing the NPS receptor (CHO-NPSR) was obtained from Dr. Heilig lab at NIAAA and maintained in F-12 Kaighn's media (Invitrogen, Carlsbad, CA, 21127) supplemented with 10 % FBS, 100 units/ml penicillin, 100 ug/ml streptomycin and 250 ug/ml geneticin at 37C, 5% CO2 in a humidified atmosphere. […] IC50 values were determined from concentration-response data modeled with the standard Hill equation. […]

Neuropeptide S receptor (Homo sapiens), sequence (Q6W5P4 whole entry, looked up): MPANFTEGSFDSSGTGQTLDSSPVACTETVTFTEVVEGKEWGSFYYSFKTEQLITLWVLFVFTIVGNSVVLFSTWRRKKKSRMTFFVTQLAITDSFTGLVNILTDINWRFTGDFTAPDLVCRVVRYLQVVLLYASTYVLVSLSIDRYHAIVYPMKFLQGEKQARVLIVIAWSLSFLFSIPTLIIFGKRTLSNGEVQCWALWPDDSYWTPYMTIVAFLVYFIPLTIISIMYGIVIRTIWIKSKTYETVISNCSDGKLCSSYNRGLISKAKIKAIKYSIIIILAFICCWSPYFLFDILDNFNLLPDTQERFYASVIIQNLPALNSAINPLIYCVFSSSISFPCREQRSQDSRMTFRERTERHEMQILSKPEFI

IC50, active:
COc1ccc(C2c3c(ncn(CCN4CCOCC4)c3=N)Oc3ccc4ccccc4c32)cc1OC (centres undefined) 296 nM
CCC(C)(CCN1CCOCC1)N(Cc1cc2ccccc2n(C)c1=O)C(=O)C1CCCCC1 (centres undefined) 17.6 nM
O=C1OC(c2ccccc2)(c2ccccc2)N2CCN(C(=O)NCc3ccc(F)cc3)CC12 (centres undefined) 208 nM
Cc1c(P(=S)(c2ccccc2)c2ccccc2)[n+]2ccccc2n1C/C=C/c1ccccc1 22.1 nM

From PubChem BioAssay AID624054 (National Center for Advancing Translational Sciences (NCATS), 2012)
